PubChem BioAssay (Tox21)
Results filed as inconclusive are left out. The source made the active and inactive calls. Unless noted, the call rests on the fitted dose curve; in most records, active means well fitted curve in the direction sought with a large enough effect in the repeat runs; inconclusive means weak or mixed curves; inactive means no such curve, though single readings can be large; an effect the other way counts as inactive or inconclusive.

Legend:
[1] = qHTS assay to identify aromatase inhibitors - cell viability counter screen (AID 743084);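 further: cells stimulated with testosterone during compound exposure; nearly all actives have a fitted effect of over 55% in size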
[2] = target: Aryl hydrocarbon receptor (Homo sapiens) (UniProt P35869); assay: qHTS assay to identify small molecule that activate the aryl hydrocarbon receptor (AhR) signaling pathway (AID 743085); further: nearly all actives have a fitted effect of over 15% in size; further: potency means the concentration at half of the fitted maximal effect;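 on activation: HG2L7.5c1 human HepG2 liver cells with stably integrated DRE-driven firefly reporter; series mostly up to about 70 µM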
Aryl hydrocarbon receptor (Homo sapiens), sequence (P35869 whole entry, looked up): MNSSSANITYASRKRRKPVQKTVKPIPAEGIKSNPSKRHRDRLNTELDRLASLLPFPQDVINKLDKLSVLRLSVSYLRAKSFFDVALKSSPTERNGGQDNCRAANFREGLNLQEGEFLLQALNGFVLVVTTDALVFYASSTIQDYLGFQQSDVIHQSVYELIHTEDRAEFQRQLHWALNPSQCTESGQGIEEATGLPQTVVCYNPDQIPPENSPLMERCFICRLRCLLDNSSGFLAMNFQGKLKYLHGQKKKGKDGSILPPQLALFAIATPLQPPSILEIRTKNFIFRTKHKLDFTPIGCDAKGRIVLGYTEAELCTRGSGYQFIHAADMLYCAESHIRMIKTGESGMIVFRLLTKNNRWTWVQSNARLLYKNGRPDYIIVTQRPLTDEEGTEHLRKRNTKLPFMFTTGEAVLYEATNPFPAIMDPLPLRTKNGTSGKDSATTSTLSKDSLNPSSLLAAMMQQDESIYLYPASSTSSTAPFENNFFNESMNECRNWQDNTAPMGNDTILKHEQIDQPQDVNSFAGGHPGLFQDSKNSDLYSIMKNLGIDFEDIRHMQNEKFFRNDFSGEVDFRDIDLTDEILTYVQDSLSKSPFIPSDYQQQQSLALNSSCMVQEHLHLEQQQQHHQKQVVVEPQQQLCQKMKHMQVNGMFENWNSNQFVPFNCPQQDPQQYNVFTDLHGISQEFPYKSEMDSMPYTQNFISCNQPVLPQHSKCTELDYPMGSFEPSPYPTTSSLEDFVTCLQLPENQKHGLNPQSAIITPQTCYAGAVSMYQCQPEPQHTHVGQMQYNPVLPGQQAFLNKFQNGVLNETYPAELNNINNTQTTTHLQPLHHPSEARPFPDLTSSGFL
How it was run: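 Reporter assay in engineered HepG2 line HG2L7.5c1, whose plasmid carries twenty dioxin responsive elements upstream of firefly luciferase. Treatment lasted 24 h at 37C; ONE-Glo luminescence gauged induction.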

[3] = qHTS assay to identify small molecule that activate the aryl hydrocarbon receptor (AhR) signaling pathway - cell viability counter screen (AID 743086);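 further: HepG2 liver cells carrying the AhR DRE luciferase reporter; series mostly up to about 70 µM; nearly all actives have a fitted effect of over 45% in size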
How it was run: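 Cytotoxicity counter screen: CellTiter-Fluor signal (30 min, 37 C) in 4000 HepG2 cells/well carrying the DRE-luciferase reporter, following 24 h compound exposure at 37 C.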

[4] = qHTS assay to identify small molecule antagonists of the peroxisome proliferator-activated receptor gamma (PPARg) signaling pathway - cell viability counter screen (AID 743194); further: nearly all actives have a fitted effect of over 55% in size
How it was run: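 Viability was measured as CellTiter-Glo luminescence in GeneBLAzer PPARg UAS-bla HEK293H cells. These cells had been exposed 17 h at 37 C to compounds together with rosiglitazone at 50 nM final, with the beta-lactamase readout taken in the same wells.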

[5] = qHTS assay for small molecule agonists of the antioxidant response element (ARE) signaling pathway (AID 743202; active means well fitted activation curve with a large enough effect in the signal ratio in the repeat runs, not every such curve was filed as active; the % refers to the signal ratio)
How it was run: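 After 16 hours of compound treatment at 37 C, HepG2 cells with a stably integrated ARE-driven beta-lactamase reporter were loaded 2 hours at room temperature with LiveBLAzer B/G FRET substrate and fluorescence intensity measured.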

[6] = qHTS assay for small molecule agonists of the antioxidant response element (ARE) signaling pathway - cell viability counter screen (AID 743203; calls by dose curve; further: nearly all actives have a fitted effect of over 55% in size)
How it was run: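 Cytotoxicity was tested in parallel with the ARE reporter screen. ARE-bla HepG2 cells were exposed to compounds for 16 hrs, and viability was taken from CellTiter-Glo luminescence.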

[7] = qHTS assay for small molecule activators of the heat shock response signaling pathway - cell viability counter screen (AID 743209); further: nearly all actives have a fitted effect of over 50% in size
How it was run: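 Cytotoxicity counter screen run in parallel with the HSE beta-lactamase reporter, using the same wells. HeLa HSE-bla cells received compound for 5 h at 37 C; ATP-based CellTiter-Glo luminescence was measured after 30 min at room temperature.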

[8] = qHTS assay for small molecule activators of the heat shock response signaling pathway (AID 743210; active means well fitted activation curve with a large enough effect in the signal ratio in the repeat runs, with a control signal flat, not every such curve was filed as active; the % refers to the signal ratio; further: series mostly up to about 63 µM)
How it was run: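 Compound exposure lasted 5 h at 37 C in HeLa cells carrying a heat-shock-element-driven beta-lactamase reporter. Read-out: fluorescence intensity after 2.5 h room-temperature loading with LiveBLAzer B/G FRET substrate.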

[9] = qHTS assay to identify small molecule agonists of the peroxisome proliferator-activated receptor delta (PPARd) signaling pathway - cell viability counter screen (AID 743211); further: nearly all actives have a fitted effect of over 55% in size
How it was run: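 Multiplexed format: after the 2 h room-temperature LiveBLAzer B/G FRET step, CellTiter-Glo was added to the same wells. Luminescence after 30 min gave cell viability; compound exposure was 17 h at 37C.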

[10] = qHTS assay to identify small molecule antagonists of the peroxisome proliferator-activated receptor delta (PPARd) signaling pathway - cell viability counter screen (AID 743213); further: nearly all actives have a fitted effect of over 50% in size
How it was run: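 PPARd-bla HEK293H cells were treated with compounds plus agonist L165041 (300 nM final) for 17 h at 37 C. Viability was then read in the same wells by CellTiter-Glo luminescence after 30 min at room temperature.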

[11] = target: Bile acid receptor (Homo sapiens) (UniProt Q96RI1); assay: qHTS assay to identify small molecule antagonists of the farnesoid-X-receptor (FXR) signaling pathway (AID 743217; active means well fitted inhibition curve with a large enough effect in the signal ratio in the repeat runs, not every such curve was filed as active; the % refers to the signal ratio)
Bile acid receptor (Homo sapiens), sequence (Q96RI1 whole entry, looked up): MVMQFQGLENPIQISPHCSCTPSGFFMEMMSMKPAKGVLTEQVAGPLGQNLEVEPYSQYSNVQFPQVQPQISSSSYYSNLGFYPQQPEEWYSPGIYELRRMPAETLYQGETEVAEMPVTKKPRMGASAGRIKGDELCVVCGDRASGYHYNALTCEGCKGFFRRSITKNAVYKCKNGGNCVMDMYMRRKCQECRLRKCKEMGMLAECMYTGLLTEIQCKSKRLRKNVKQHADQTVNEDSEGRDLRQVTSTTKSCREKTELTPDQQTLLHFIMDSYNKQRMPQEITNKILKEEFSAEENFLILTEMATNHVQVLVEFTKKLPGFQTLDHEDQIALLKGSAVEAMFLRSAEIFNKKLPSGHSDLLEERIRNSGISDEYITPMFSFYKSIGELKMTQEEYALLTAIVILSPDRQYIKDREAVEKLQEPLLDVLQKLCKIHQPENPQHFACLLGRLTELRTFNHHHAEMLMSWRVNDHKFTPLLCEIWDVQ
How it was run: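 Cells carrying a UAS-driven beta-lactamase reporter (GeneBLAzer FXR-UAS-bla HEK 293T) were plated and rested 5 h at 37 °C. Compounds in DMSO were added alongside chenodeoxycholic acid agonist at 50 uM final and left 16 h at 37 °C before FRET substrate readout.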

[12] = target: Bile acid receptor (Homo sapiens) (UniProt Q96RI1); assay: qHTS assay to identify small molecule agonists of the farnesoid-X-receptor (FXR) signaling pathway (AID 743220; active means well fitted activation curve with a large enough effect in the signal ratio in the repeat runs, not every such curve was filed as active; the % refers to the signal ratio)
How it was run: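 FXR-UAS-bla HEK 293T cells carrying a UAS-driven beta-lactamase reporter were plated for 5 h at 37C/5% CO2, then exposed to DMSO-dissolved Tox21 10K compounds for 16 h at 37C. A LiveBLAzer B/G FRET substrate was loaded for 2 h at room temperature before fluorescence reading.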

[13] = qHTS assay to identify small molecule antagonists of the farnesoid-X-receptor (FXR) signaling pathway - cell viability counter screen (AID 743221; active means well fitted cell-killing curve with a large enough effect in the repeat runs, not every such curve was filed as active; further: nearly all actives have a fitted effect of over 50% in size)
How it was run: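 CellTiter-Glo, 30 min RT, luminescence; same wells as the LiveBLAzer FRET read. Cells: FXR-UAS-bla HEK 293T. Treatment: compound with chenodeoxycholic acid 50 uM final, 16 h at 37 C.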

[14] = target: Vitamin D3 receptor (Homo sapiens) (UniProt P11473); assay: qHTS assay to identify small molecule antagonists of the vitamin D receptor (VDR) signaling pathway (AID 743223; active means well fitted inhibition curve with a large enough effect in the signal ratio in the repeat runs, not every such curve was filed as active; the % refers to the signal ratio)
Vitamin D3 receptor (Homo sapiens), sequence (P11473 whole entry, looked up): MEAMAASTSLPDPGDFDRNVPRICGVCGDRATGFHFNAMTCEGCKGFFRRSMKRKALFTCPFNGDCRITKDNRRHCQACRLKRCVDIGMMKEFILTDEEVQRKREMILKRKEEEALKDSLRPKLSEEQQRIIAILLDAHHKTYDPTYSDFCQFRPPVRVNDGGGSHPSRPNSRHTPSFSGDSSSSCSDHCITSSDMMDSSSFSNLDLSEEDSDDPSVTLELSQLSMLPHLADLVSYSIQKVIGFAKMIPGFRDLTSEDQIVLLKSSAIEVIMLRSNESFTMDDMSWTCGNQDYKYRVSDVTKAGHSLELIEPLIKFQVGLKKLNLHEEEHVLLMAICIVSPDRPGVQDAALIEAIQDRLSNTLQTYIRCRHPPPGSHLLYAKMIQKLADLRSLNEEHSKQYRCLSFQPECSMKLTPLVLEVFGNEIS
How it was run: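 After VDR-bla cells are plated and left 4 h at 37C, DMSO-dissolved compounds and 3 nM (final) calcitriol agonist are added. Incubation continues 16 h at 37C; FRET beta-lactamase substrate then develops 2 h at room temperature.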

[15] = target: Peroxisome proliferator-activated receptor gamma (Homo sapiens) (UniProt P37231); assay: qHTS assay to identify small molecule agonists of the peroxisome proliferator-activated receptor gamma (PPARg) signaling pathway (AID 743094; active means well fitted activation curve with a large enough effect in the signal ratio in the repeat runs, not every such curve was filed as active; the % refers to the signal ratio)
Peroxisome proliferator-activated receptor gamma (Homo sapiens), sequence (P37231 whole entry, looked up): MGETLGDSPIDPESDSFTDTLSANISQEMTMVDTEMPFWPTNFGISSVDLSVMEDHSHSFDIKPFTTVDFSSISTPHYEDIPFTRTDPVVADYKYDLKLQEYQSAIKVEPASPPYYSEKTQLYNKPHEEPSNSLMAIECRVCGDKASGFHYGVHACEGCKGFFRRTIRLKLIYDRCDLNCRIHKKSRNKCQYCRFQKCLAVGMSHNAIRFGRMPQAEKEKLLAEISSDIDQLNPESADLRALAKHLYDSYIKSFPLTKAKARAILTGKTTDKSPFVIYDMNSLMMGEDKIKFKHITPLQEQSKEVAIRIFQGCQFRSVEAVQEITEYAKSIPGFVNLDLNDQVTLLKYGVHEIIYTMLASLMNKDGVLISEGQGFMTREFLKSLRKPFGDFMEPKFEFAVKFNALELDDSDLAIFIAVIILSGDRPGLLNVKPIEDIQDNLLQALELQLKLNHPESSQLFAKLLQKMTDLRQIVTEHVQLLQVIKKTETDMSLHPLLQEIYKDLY
How it was run: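 Cells from the PPARg UAS-bla HEK293H line are plated and incubated 5 h at 37C. Compounds in DMSO are pinned in and left 17 h at 37C. LiveBLAzer B/G substrate is then added for 1 h at room temperature before fluorescence is measured.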

[16] = target: Peroxisome proliferator-activated receptor delta (Homo sapiens) (UniProt Q03181); assay: qHTS assay to identify small molecule agonists of the peroxisome proliferator-activated receptor delta (PPARd) signaling pathway (AID 743212; calls by dose curve)
Peroxisome proliferator-activated receptor delta (Homo sapiens), sequence (Q03181 whole entry, looked up): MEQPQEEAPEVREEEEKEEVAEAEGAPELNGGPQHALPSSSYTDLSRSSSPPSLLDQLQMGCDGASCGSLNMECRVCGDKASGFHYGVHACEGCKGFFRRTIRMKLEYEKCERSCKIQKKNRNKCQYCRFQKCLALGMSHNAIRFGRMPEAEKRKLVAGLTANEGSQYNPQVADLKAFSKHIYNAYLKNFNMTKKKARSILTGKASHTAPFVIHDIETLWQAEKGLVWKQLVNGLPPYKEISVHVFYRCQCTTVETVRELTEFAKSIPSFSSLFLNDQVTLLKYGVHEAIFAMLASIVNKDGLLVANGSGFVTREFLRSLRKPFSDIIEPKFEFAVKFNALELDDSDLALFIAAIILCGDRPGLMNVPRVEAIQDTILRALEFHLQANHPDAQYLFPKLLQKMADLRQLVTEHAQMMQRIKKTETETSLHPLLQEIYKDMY
How it was run: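 Beta-lactamase reporter readout: a ratiometric FRET signal from the LiveBLAzer substrate after 2 h at room temperature. Compound exposure at 37 °C in PPARδ-bla HEK293H cells driven by an upstream activator sequence.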

[17] = target: Peroxisome proliferator-activated receptor delta (Homo sapiens) (UniProt Q03181); assay: qHTS assay to identify small molecule antagonists of the peroxisome proliferator-activated receptor delta (PPARd) signaling pathway (AID 743215; active means well fitted inhibition curve with a large enough effect in the signal ratio in the repeat runs, not every such curve was filed as active; the % refers to the signal ratio;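 further: cells stimulated with agonist L165041 at 300 nM final during compound exposure; series mostly up to about 62 µM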)
How it was run: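 Cells: HEK293H with a UAS-driven beta-lactamase reporter responsive to PPARd. Compounds were co-added with L165041 (300 nM, final) and incubated 17 h at 37 C before a 2 h room-temperature FRET substrate step and fluorescence reading.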

[18] = qHTS assay to identify small molecule agonists of the farnesoid-X-receptor (FXR) signaling pathway - cell viability counter screen (AID 743218); further: nearly all actives have a fitted effect of over 45% in size
How it was run: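 Cells were seeded, left 5 h at 37 C and 5% CO2, then dosed with compound in DMSO for 16 h. After the beta-lactamase FRET read, CellTiter-Glo was added and luminescence measured 30 min later.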

[19] = target: Vitamin D3 receptor (Homo sapiens) (UniProt P11473); assay: qHTS assay to identify small molecule agonists of the vitamin D receptor (VDR) signaling pathway (AID 743222; calls by dose curve)
How it was run: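 Cells carrying a VDR-driven beta-lactamase reporter are seeded at 2,000 per well and rested 4 h. Compounds in DMSO are added for 16 h at 37C, and FRET substrate fluorescence is measured after 2 h at room temperature.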

[20] = target: Peroxisome proliferator-activated receptor gamma (Homo sapiens) (UniProt P37231); assay: qHTS assay to identify small molecule antagonists of the peroxisome proliferator-activated receptor gamma (PPARg) signaling pathway (AID 743191; calls by dose curve; further: series mostly up to about 63 µM; nearly all actives have a fitted effect of over 30% in size)
How it was run: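 Beta-lactamase reporter under UAS control in HEK293H PPARg-bla cells; compound treatment 17 h at 37C. Read-out: fluorescence intensity after 1 h room-temperature incubation with LiveBLAzer B/G FRET substrate.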

Measured: Potency

ClC(Cl)Cl
not listed: [15] | [16] | [17] | [18] | [19] | [20]
inactive: all other assays above

Cc1ccsc1C(=CCCN1CCC[C@@H](C(=O)O)C1)c1sccc1C
not listed: [5] | [8] | [11] | [12] | [14] | [19] | [20]
inactive: all other assays above

O=C1CCC(C2CCCCC2)CC1
not listed: [4] | [5] | [6] | [18] | [20]
inactive: all other assays above

CCCCCOc1ccc(C2SC(=O)NC2=O)cc1OCC (stereo not given)
active: [2] 29.8 µM
not listed: [11] | [12] | [15] | [16] | [17] | [19] | [20]
inactive: all other assays above

O=C(O)CN(CCN(CC(=O)O)CC(=O)O)CCN(CC(=O)O)CC(=O)O
not listed: [5] | [9] | [11] | [12] | [14] | [15] | [17]
inactive: all other assays above

CN1C(=O)CC(c2ccccc2)C1=O (stereo not given)
not listed: [6] | [9] | [14] | [16] | [17] | [18] | [19] | [20]
inactive: all other assays above

O=c1oc2c(O)c(O)cc3c(=O)oc4c(O)c(O)cc1c4c23
not listed: [5] | [15] | [16] | [17] | [20]
inactive: all other assays above

COC(=O)c1ccc(OC)cc1
not listed: [13] | [14] | [15] | [16] | [17]
inactive: all other assays above

CCCCNc1cc(C(=O)O)cc(S(N)(=O)=O)c1Oc1ccccc1
not listed: [9] | [11] | [12] | [15] | [16] | [17] | [20]
inactive: all other assays above

CC1=C(CC(=O)O)c2cc(F)ccc2/C1=C\c1ccc(S(C)(=O)=O)cc1
inactive: [1] | [2] | [3] | [4] | [6] | [7] | [8] | [9] | [10] | [18] | [13]

CC(C)NCC(O)COc1ccc(CCOCC2CC2)cc1 (stereo not given)
not listed: [11] | [12] | [15] | [16] | [17] | [20]
inactive: all other assays above

CC1=C2[C@H](/C=C(\C)C(=O)O)CC[C@@H](C)[C@H]2CC1
inactive: [1] | [2] | [3] | [4] | [6] | [7] | [9] | [10] | [11] | [12] | [13]

O=CCCc1ccccc1
not listed: [11] | [12] | [15] | [16] | [17] | [20]
inactive: all other assays above

OCCN(CCO)CCN(CCO)CCO
not listed: [5] | [11] | [12] | [16] | [17] | [18] | [20]
inactive: all other assays above

CC(C)C1=CC2=CC[C@@H]3[C@](C)(CCC[C@@]3(C)C(=O)O)[C@H]2CC1
not listed: [5] | [8] | [11] | [12] | [17] | [18] | [19] | [20]
inactive: all other assays above

CCCOCCC
not listed: [2] | [11] | [12] | [14] | [16] | [17] | [18]
inactive: all other assays above

NC(=O)Cc1cccc(C(=O)c2ccccc2)c1N
not listed: [2] | [13] | [16] | [17]
inactive: all other assays above

Nc1ccc(Oc2ccc(N)c(N)c2)cc1
active: [2] 1.54 µM
not listed: [3] | [5] | [6] | [8] | [11] | [16] | [18] | [20]
inactive: all other assays above

OC[C@H]1O[C@@H](O[C@H]2[C@H](O)[C@@H](O)[C@H](O)O[C@@H]2CO)[C@H](O)[C@@H](O)[C@H]1O
not listed: [2] | [14] | [19] | [20]
inactive: all other assays above
